The list is not random: actives were taken first. Their share in the collection is about 1.3%.
KCNH2 3.1 block = inhibitors of human KCNH2 3.1 potassium channel isoform. 0.95% of 340,000 active. U2OS KCNH2 3.1, thallium flux FluxOr; stronger effect = lower value. activity change, % (tested at about 1.8 µM);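 active = maximum activity change below -70%; inconclusive = maximum activity change from -70% to -50%; inactive = maximum activity change above -50%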;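 note: thallium influx rate constant from kinetic fluorescence after stimulation buffer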
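Steps: virus added to U2OS suspension (4 h, RT, dark); medium with 10% FBS added, cells plated, 37 C overnight; FluxOr/Red40 loading buffer 45 min RT; stimulation buffer, 2 min kinetic read; rate constant normalized.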
TRPV1 PAM = enhances activation of the human vanilloid receptor TRPV1 | potentiation, % at 8.33 µM | Q8NER1 | 0.02% of 320,000 active | TRPV1-expressing cells, Fluo-8 calcium influx, capsaicin EC20 potentiation | AID 540277; in the data active = potentiation above about 80%; inconclusive = between about 30% and that limit
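Cells expressing TRPV1 were dye-loaded with Fluo-8 and read kinetically: 10 s baseline, 3 min after compound (agonist portion), then 2 min after EC20 capsaicin (allosteric enhancer portion). Calcium-bound dye fluorescence at 480/520 nm.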
TRPV1 agonist = activates the human vanilloid receptor TRPV1 | TRPV1-expressing cells, Fluo-8 calcium influx, agonist mode | activation, % at 8.33 µM | Q8NER1 | 0.19% of 320,000 active; in the data active = activation above about 80%; inconclusive = between about 30% and that limit
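TRPV1-expressing cells were cultured overnight at 35.5C and loaded with Fluo-8 calcium dye for 40 to 90 min at room temperature. After a 10 s baseline, compound was added and calcium influx was read kinetically for 3 min (ex 480/em 520 nm).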
KCNH2 WT inh = blocks the wildtype human KCNH2 potassium channel; activity change, % at 1.84 µM; U2OS, BacMam KCNH2, thallium flux FluxOr; stronger effect = lower value; 0.37% of 340,000 active; AID 720551;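 active = maximum activity change below -70%; inconclusive = maximum activity change between -70% and -50%; inactive = maximum activity change above -50%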
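U2OS cells were transduced with wild-type KCNH2 virus (2.03 x 10^8 / mL) for 4 h at room temperature, then cultured overnight at 37 C. Thallium flux was read with FluxOr dye. Rate constants were normalized to DMSO controls.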
Numbers stand for hits; – = inactive; ? = inconclusive; · = no result shown; + = active, no number.

SMILES | KCNH2 3.1 block | TRPV1 PAM | TRPV1 agonist | KCNH2 WT inh
C=C(C)c1cccc(C(C)(C)NC(=O)Nc2cccnc2)c1 | – | ? | 98 | –
COc1ccc(Nc2nc(Cl)nc(NCc3ccco3)n2)c(OC)c1 | – | – | – | –
O=C(Cn1ncn2c(cc3sccc32)c1=O)NC1CCCC1 | -77 | – | – | –
Cc1c(C)c2c(OCC(=O)NCc3cccnc3)cc3c(c2oc1=O)CCC(C)(C)O3 | – | – | – | –
O=C(c1ccc2c(c1)OCO2)C1CCCN(Cc2cccc(C(F)(F)F)c2)C1 (stereo unspecified) | – | – | – | –
O=[N+]([O-])c1ccccc1N/N=C/c1ccc2c(c1)OCO2 | – | – | – | –
CC(C)CN1CCC(=O)N([C@H](COc2ccccc2)Cc2ccccc2)CC1 | -90 | – | – | –
Cc1c(C(=O)O)sc(S(=O)(=O)N2CCN(C(=O)CC(C)c3ccccc3)CC2)c1C(=O)O (stereo unspecified) | – | · | · | –
COc1cccc(CC(O)CC2c3c(cc4c(c3OC)OCO4)CCN2C)c1 (stereo unspecified) | -71 | · | · | –
COc1ccc(Nc2ccnc3ccccc23)cc1 | – | – | – | –
COc1ccc(C)cc1NC(=O)CN1CCN(C/C=C/c2ccccc2)CC1 | -102 | – | – | -98
Cc1c(-c2ccccc2)sc2nc[nH]c(=S)c12 | -82 | – | – | -116
CC(C)(C)c1ccc(C(=O)Nc2cccnc2)cc1 | – | – | 94 | –
COc1cc(NC(=O)c2csc(-c3ccncc3)n2)cc(C(=O)Nc2cccc(C(F)(F)F)c2)c1 | -118 | – | – | ?
CC(/C=N/n1c(-c2ccc(Cl)cc2)n[nH]c1=S)=C\c1ccco1 | – | – | – | –
COc1ccc(CCNc2nc(-c3cccnc3)nc3ccccc23)cc1OC | – | – | 86 | –
O=C(Cn1ccc2ccccc2c1=O)NCCC(=O)Nc1cccc(Cl)c1 | – | ? | – | –
O=C(Nc1cnn(C23CC4CC(CC(C4)C2)C3)c1)c1cc(-c2ccccc2)on1 | -75 | – | – | –
COc1ccc2c(c1)sc(N)[n+]2Cc1cc(C)cc2cccnc12 | -77 | – | – | –
O=C(COC(=O)C1CC2C=CC1C2)Nc1cccc(S(=O)(=O)N2CCOCC2)c1 (stereo unspecified) | -104.3 | – | ? | –
O=C1C=C(NCC2CCCO2)C2(CCCCC2)O1 (stereo unspecified) | -79 | – | – | –
COc1ccc(C(=O)NC(=S)N(Cc2ccccc2)Cc2ccccc2)cc1 | – | – | – | -102
COc1ccc(C(=O)OCC(=O)NC2CCCCCCC2)cc1OC | – | · | · | –
O=C(c1sc2cc([N+](=O)[O-])ccc2c1Cl)N1CCOCC1 | – | – | – | -97
CCCN(C(=O)CCOc1ccc(C(C)(C)C)cc1)c1c(N)n(Cc2ccccc2)c(=O)[nH]c1=O | – | – | – | –
SMILES | KCNH2 3.1 block | TRPV1 PAM | TRPV1 agonist | KCNH2 WT inh
CC(C)C[C@H](NC(=O)c1nc[nH]c1C(=O)NCc1ccc(CNC(=O)OC(C)(C)C)cc1)C(=O)OCc1ccccc1 | – | – | – | –
CCOc1ccc(C(=O)Nc2c(C(=O)N3CCC(N4CCCCC4)CC3)oc3ccccc23)cc1 | – | – | – | –
O=C(O)C1(P(=O)(c2ccccc2)c2ccccc2)CCCC1 | – | – | – | –
Cc1ccc(C2N(c3ccccc3)C(=S)N3CCCN23)cc1 (stereo unspecified) | – | – | – | –
COc1ccc2oc(C(=O)OCC(=O)NC3CCS(=O)(=O)C3)c(C)c2c1 (stereo unspecified) | – | · | · | –
COc1ccc(NC(=O)COC(=O)COc2cccc(Br)c2)cc1OC | – | – | – | –
COc1ccc(CCN2CC(=O)NC(=O)C2)cc1OC | – | · | · | –
COc1ccc(C(C)=O)cc1COC(=O)C(CO)NS(=O)(=O)c1ccc(Br)cc1 (stereo unspecified) | -79 | – | – | –
c1ccc(CNc2nc3ccccc3[nH]2)cc1 | – | – | – | –
O=C(NNC(=O)c1ccc2ccccc2c1O)NC1CCCCC1 | – | – | – | -88
COc1ccccc1-n1cnnc1SCC(=O)NC1CCCCC1 | – | – | – | –
CSc1ccc(CN(C)C(=O)c2cccc(S(=O)(=O)N3CCN(Cc4ccccc4)CC3)c2)cc1 | – | – | – | -121.8
CN(CCc1ccccc1)C(=O)c1ccc(NC(=O)Cc2ccc(NC(=O)C3CCN(C(=O)C4CCC4)CC3)cc2)cc1 | · | · | · | –
O=C(COc1ccc(Cl)cc1)N1CCN(c2ccc([N+](=O)[O-])c(N3CCOCC3)c2)CC1 | -81 | – | – | –
CC1(C)C2CCC(CN=C(N)CSS(=O)(=O)O)C1C2 (stereo unspecified) | – | · | · | –
Cc1ccc(C(=O)NCC(=O)NCC(=O)OCC(=O)c2ccc([N+](=O)[O-])cc2)cc1 | – | – | – | –
CC1(c2ccc(OC(F)F)cc2)NC(=O)N(CC(=O)Nc2ccc3[nH]c(=O)[nH]c3c2)C1=O (stereo unspecified) | – | 81 | – | –
CC(=O)c1sc(NC(=O)CSC(C)C(=O)Nc2cc(C)on2)nc1-c1ccccc1 (stereo unspecified) | – | – | – | –
CCOc1ccc(NC(=O)c2ccc(S(=O)(=O)N(C)C)cc2)cc1 | – | – | ? | –
CN(C(=O)c1cc([N+](=O)[O-])ccc1N1CCCC1)C1CCCCC1 | – | – | – | –
Cc1ccc(C)c(N2CCN(CCCNC(=O)Cn3cccc3C(=O)c3ccccc3C)CC2)c1 | -84.4 | – | – | -75.0
COc1ccc(Nc2nc(NCc3ccco3)nc(N/N=C/c3ccc(O)cc3)n2)cc1 | -89.9 | – | ? | –
CC1/C(=N/O)C(CN(C)C)C2CC1C2(C)C (stereo unspecified) | – | – | – | -291.4
Cc1ccc(NC(=O)c2c(C(=O)Nc3ccccc3)sc3nc(C)cc(=O)n23)cc1 | -103.4 | – | – | –
CC(=O)c1ccc(NC(=O)C2CC(c3ccc(F)cc3)=NO2)cc1 (stereo unspecified) | -97.1 | – | – | –
SMILES | KCNH2 3.1 block | TRPV1 PAM | TRPV1 agonist | KCNH2 WT inh
O=C(CN1C(=O)NC2(CCCCC2)C1=O)N1CCN(S(=O)(=O)c2ccc(F)c(F)c2F)CC1 | – | – | – | –
CCN1CCC(NC(=O)Nc2ccc(F)cc2F)CC1 | -86 | – | – | –
O=C(COC(=O)COc1cccc(Br)c1)Nc1c(Cl)cccc1Cl | – | – | – | -189
COc1ccc([N+](=O)[O-])cc1NC(=O)COC(C)=O | -123 | – | – | –
c1ccc(CCCCN2C(Nc3ccccc3)=NC[C@@H]2Cc2ccccc2)cc1 | -104.3 | – | – | –
CC(C)Nc1ccc(Nc2ccnc3cc4ccccc4cc23)cc1 | -91.0 | · | · | –
CN(C1CCCCC1)S(=O)(=O)c1ccc(SCC(=O)C(C)(C)C)nc1 | – | · | · | –
CCN1C(=O)c2cccc3c(N)ccc(c23)C1=O | – | – | 198.5 | –
CCOC(=O)c1ccccc1Nc1cc(C)nc2nc(-c3ccco3)nn12 | · | – | ? | ·
c1csc(-c2nnc(NC3CCCCC3)c3ccccc23)c1 | – | – | ? | –
COc1ccc(CC(=O)N2CCN(c3cccc(Cl)c3)CC2)cc1OC | – | – | 97.6 | –
CN(C)CCNc1oc(COc2ccc(-c3ccccc3)cc2)nc1C#N | -72 | – | – | –
O=C(Nc1ccccc1)c1ccc2snnc2c1 | – | – | ? | –
CCCN1CCC(N2CCN(c3cccc(C(F)(F)F)c3)CC2)CC1 | -97.5 | – | – | –

Bioassay records from PubChem BioAssay.
